Results filed as inconclusive are left out. Active and inactive are the calls of the source. Calls follow the shape of the dose curve; as a rule, active = well fitted inhibition curve with a large enough effect; inconclusive = small, poorly fitted or top-dose-only effect; inactive = no such curve, though single readings can be large or run the other way.
molecular target: Luciferin 4-monooxygenase (Photinus pyralis) (UniProt P08659); assay: FLuc inhibitory activity for the follow-up compounds in a biochemical assay with Km concentrations of substrate; settings: purified FLuc, Km substrates, luminescence; series mostly up to 57.5 µM; activity change, negative = inhibition: at the top concentration
Sequence (P08659 whole entry, looked up): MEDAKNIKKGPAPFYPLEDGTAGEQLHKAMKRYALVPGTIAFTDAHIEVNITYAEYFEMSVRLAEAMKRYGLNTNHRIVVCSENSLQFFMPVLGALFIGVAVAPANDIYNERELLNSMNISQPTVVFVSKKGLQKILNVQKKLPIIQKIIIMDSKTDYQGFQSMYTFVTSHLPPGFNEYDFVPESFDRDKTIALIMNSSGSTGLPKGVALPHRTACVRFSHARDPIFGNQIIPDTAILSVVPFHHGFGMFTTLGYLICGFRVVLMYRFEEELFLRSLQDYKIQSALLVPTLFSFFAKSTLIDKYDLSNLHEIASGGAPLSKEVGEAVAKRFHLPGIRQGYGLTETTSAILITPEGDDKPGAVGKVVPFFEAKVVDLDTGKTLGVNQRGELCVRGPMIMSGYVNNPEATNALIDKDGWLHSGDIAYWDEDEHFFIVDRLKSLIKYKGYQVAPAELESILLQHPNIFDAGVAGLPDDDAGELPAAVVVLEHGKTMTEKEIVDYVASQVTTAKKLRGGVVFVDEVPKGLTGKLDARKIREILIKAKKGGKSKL
Description: NCGC Assay Overview: Firefly (Photinus pyralis) luciferase is one of the most commonly used transcriptional reporters. It is considered one of the more dynamically responsive reporters - that is, responsive to changes in reporter transcription - as it requires no post-translational modifications and is enzymatically active directly after protein synthesis (Wood, 1998). With no endogenous expression in mammalian cells and without the requirement of external excitation, it offers very little background signal, thus generally providing excellent signal to background for most assays. Previous profiling work to determine the prevalence of compounds that affect FLuc enzymatic activity (PubChem AID 411) identified that ~3% of the MLSMR library (then at ~72K) inhibited FLuc. […] Of the compounds identified in this profile that inhibited FLuc, 151 compounds were selected for further analysis, in an effort to better understand their mode of inhibiting FLuc. The assay described here confirms the FLuc inhibitory activity of the 151 compounds.
NCGC Assay Protocol Summary: Reagents: 50mM Tris acetate, pH 7.5; 10mM Mg acetate; 10uM D-luciferin (Sigma #L9504); 10uM ATP; 0.01% Tween-20; 0.05% BSA; 10nM P. pyralis luciferase (Sigma #L9506) Control compounds used were two known firefly luciferase inhibitors (3-(5-(3-chlorophenyl)-1,2,4-oxadiazol-3-yl)benzoic acid and 5-(2-fluorophenyl)-3-phenyl-1,2,4-oxadiazole), and DMSO. Three microliters containing firefly luciferase substrates in buffer (final concentrations: 50mM Tris acetate, pH 7.5, 10mM Mg acetate, 0.01% Tween-20, 0.05% BSA, 10uM D-luciferin, and 10uM ATP) are dispensed into each well of a Greiner white, solid-bottom 1536-well format plate using a flying reagent dispenser (FRD). These assay plates were then treated with 23nL of compound or DMSO using a Kalypsys pin tool, which allows for delivery of a 12-point intraplate titration of each compound to the assay plate (quantitative HTS), with a final compound concentrations ranging from approximately ~60uM to 0.3nM. One microliter of firefly luciferase in 500mM Tris-acetate buffer was then delivered by FRD to each well for a final enzyme concentration of 10nM. Luciferase activity was then measured using a ViewLux CCD imager (PerkinElmer), with an average exposure time of 2-30 seconds (2X binning, medium/high gain).

SMILES	Potency	activity change, negative = inhibition
O=C(Nc1ccccc1C(=O)O)c1ccc(Cl)c(S(=O)(=O)N2CCOCC2)c1	8.19 µM (active)	
O=C(O)c1ccc(NC(=O)c2cccc(C(=O)Nc3ccc(C(=O)O)cc3)c2)cc1		-8.45% (inactive)
O=C(O)c1cccc(NC(=O)c2ccc(COc3ccc(Cl)cc3)cc2)c1	3.66 µM (active)	
COc1ccc2nc(NC(=O)c3cnccn3)sc2c1	2.91 µM (active)	
Cc1ccc(S(=O)(=O)N2CCN(C(=O)c3ccccc3-c3nc4ccccc4s3)CC2)c(C)c1		-4.09% (inactive)
COc1ccc(NS(=O)(=O)c2cccc(C(=O)Nc3ccccc3C(=O)O)c2)cc1		-6.02% (inactive)
O=C(O)c1cccc(NC(=O)c2ccc(Cl)c(S(=O)(=O)N3CCCCCC3)c2)c1	0.058 µM (active)	
O=C(O)c1ccc(NC(=O)c2ccccc2NC(=O)c2cccc(Br)c2)cc1	14.6 µM (active)	
CCOc1ccc2nc(NC(=O)Cc3cccs3)sc2c1	10.3 µM (active)	
Cc1ccc2nc(-c3ccc(NC(=O)CN4CCN(C(=O)c5ccco5)CC4)cc3)sc2c1	5.8 µM (active)	
O=C(Nc1ccccc1-c1nc2ccccc2s1)c1cccnc1		9.41% (inactive)
O=C(O)c1cccc(NC(=O)c2cccc(NC(=O)C3CCCO3)c2)c1 (stereo not given)	0.919 µM (active)	
O=C(O)c1cccc(NC(=O)c2cccc(S(=O)(=O)N3CCCCC3)c2)c1	1.63 µM (active)	
CN=c1scc(-c2ccccc2F)n1/N=C/c1ccc[nH]1	0.0461 µM (active)	
Nc1ccc(C(=O)Nc2ccccc2C(=O)O)cc1	7.3 µM (active)	
COc1ccc(C(=O)Nc2ccccc2C(=O)Nc2ccc(C(=O)O)cc2)cc1	1.63 µM (active)	
C/C(=N\NC(=O)c1ccccc1NC(=O)c1ccc(Cl)cc1)c1ccncc1	0.0116 µM (active)	
O=C(Nc1ccccc1C(=O)O)c1cccc(S(=O)(=O)Nc2ccc(Br)cc2)c1		-10.2% (inactive)
Cc1ccccc1C(=O)Nc1cccc(C(=O)Nc2ccccc2C(=O)O)c1	32.6 µM (active)	
COc1cc(C(=O)Nc2cc(C)c(O)c(-c3nc4ccccc4s3)c2)cc(OC)c1OC		-10.3% (inactive)

SMILES	Potency	activity change, negative = inhibition
COc1ccc2nc(NC(=O)C3CCN(S(=O)(=O)c4cccnc4)CC3)sc2c1		-9.68% (inactive)
Nc1ccc(-c2nc3ccc(C(=O)O)cc3s2)cc1	0.0073 µM (active)	
COc1ccc(Br)cc1C(=O)Nc1ccc(C(=O)O)cc1		0.649% (inactive)
Nc1cccc(-c2nc3ccc(N)cc3s2)c1	0.366 µM (active)	
Nc1ccc2nc(-c3ccccc3)sc2c1	0.163 µM (active)	
CCOc1c(Cl)cc(C(=O)Nc2ccccc2C(=O)O)cc1Cl	18.3 µM (active)	
O=C(Nc1ccc(-c2nc3ccccc3s2)cc1)C1=COCCO1	0.0919 µM (active)	
O=C(Nc1ccccc1C(=O)O)c1cccc(NC(=O)c2ccccc2Cl)c1	23.1 µM (active)	
Cc1ccc(S(=O)(=O)N2CCOCC2)cc1C(=O)Nc1ccccc1C(=O)O		-19.3% (inactive)
CC(C)C(=O)Nc1cccc(C(=O)Nc2ccccc2C(=O)O)c1	5.8 µM (active)	
COc1ccc(C(=O)Nc2ccccc2-c2nc3ccccc3s2)c(OC)c1		-3.66% (inactive)
COc1cc(OC)cc(C(=O)Nc2ccc(-c3nc4ccccc4s3)c(C)c2)c1		-20.8% (inactive)
Cc1ccc(C(=O)Nc2ccccc2C(=O)O)cc1S(=O)(=O)N1CCCCCC1	1.83 µM (active)	
COc1ccc(C(=O)Nc2ccccc2C(=O)Nc2ccccc2C(=O)O)cc1	0.58 µM (active)	
CC(C)(C)NC(=O)c1ccccc1-c1nc2ccccc2s1		-8.09% (inactive)
Oc1ccc(-c2nc3ccccc3s2)c(O)c1	6.51 µM (active)	
O=C(O)c1cccc(NC(=O)c2cccc(S(=O)(=O)N3CCc4ccccc43)c2)c1	23.1 µM (active)	
COc1ccc2nc(NC(=O)c3ccccc3C(=O)O)sc2c1	18.3 µM (active)	
NC(=O)Cc1ccc2sc(-c3ccccc3)nc2c1	5.17 µM (active)	
COc1ccc2nc(NC(=O)c3cccs3)sc2c1	20.6 µM (active)	

From PubChem BioAssay AID602357 (National Center for Advancing Translational Sciences (NCATS), 2012)
